Measured values from PubChem BioAssay AID504832 (National Center for Advancing Translational Sciences (NCATS), 2011).
Hit rate of the full screen: of about 310,000 compounds, about 18,000 (5.8%) were called active. A call without a number means that no potency is given here. Not shown: some 22% with an inconclusive outcome. The call rests on the fitted dose curve; in most records, active means well fitted inhibition curve with a large enough effect; inconclusive means small, poorly fitted or top-dose-only effect, or another doubt; inactive means no such curve, though single readings can be large or run the other way. For the sample, actives were picked, then their nearest neighbours and some compounds at random.

Assay: Primary qHTS for delayed death inhibitors of the malarial parasite plastid, 48 hour incubation
Settings: P. falciparum luciferase growth in erythrocytes; series mostly up to 28.7 µM
In short: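 Here the parasites carry a stable luciferase gene and grow inside erythrocytes in Albumax-based RPMI medium with compound for one erythrocytic cycle. Activity is scored as loss of luminescent signal.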
Potency means the concentration at half of the fitted maximal effect.

Row | SMILES | Potency
1 | COc1ccc2c(c1)c(C(=O)N/N=C/c1cccs1)c(C)n2C | inactive
2 | Cc1nc(NC(=O)c2ccc3c(c2)OCCO3)ccc1Br | inactive
3 | CC(C)OC(=O)CN1C(=O)C(=O)c2ccccc21 | 2.62 µM (active)
4 | CCOC(=O)c1ccccc1C(=O)N1CCOCCOCCOCC1 | inactive
5 | O=C1Nc2cc(C(=O)N3CCN(c4ccc(F)cc4)CC3)ccc2NC1CSCc1cccc(F)c1 (configuration not stated) | inactive
6 | Cc1ccc(CN(CC(=O)NC2CCCCC2)C(=O)c2csnn2)cc1 | inactive
7 | COC(=O)CSc1nc2ccccc2c(=O)n1Cc1ccccc1 | inactive
8 | C[n+]1ccc(/C=C/c2c[nH]c3ccccc23)cc1 | 0.738 µM (active)
9 | NC(=O)CC(NC(=O)Cc1ccc(Br)cc1)c1ccc(NC2CC3CCC2C3)c([N+](=O)[O-])c1 (configuration not stated) | inactive
10 | COc1ccc(-c2onc3ccc(C(C)=O)cc23)cc1 | inactive
11 | c1ccc(-c2cn3cccnc3n2)cc1 | inactive
12 | COc1ccccc1Nc1nnc(SC(C)C(=O)NC2CC2)s1 (configuration not stated) | 10.4 µM (active)
13 | CC(C)CNC(=O)C(=O)NCC(c1ccc2c(c1)OCO2)N1CCOCC1 (configuration not stated) | inactive
14 | COc1cccc(N2CC(C(=O)Nc3c(C)cccc3C)CC2=O)c1 (configuration not stated) | inactive
15 | CCOc1ccccc1NC(=O)CCS(=O)(=O)c1cccc2nsnc12 | inactive
16 | CCN1CCCC1CNc1ncnc2c1[nH]c1ccc(F)cc12 (configuration not stated) | 2.33 µM (active)
17 | COC(=O)c1ccc([C@@H](O)[C@H](C)C(=O)CC(=O)OC(C)(C)C)cc1 | inactive
18 | O=[N+]([O-])C(=c1ccc2c(c1)N1C3=C(CCCC3)CC3CCCCC31N=2)[N+](=O)[O-] (configuration not stated) | 2.94 µM (active)
19 | C=CCN1C2CCCC1CC(NC(=S)Nc1cccc(OC)c1)C2 (configuration not stated) | inactive
20 | COc1ccc(C(=O)Cc2cnn(-c3ccccc3)c2)c(O)c1 | inactive
21 | O=C(c1cc2ccccc2o1)N1CCN(c2cccc(C(F)(F)F)c2)CC1 | inactive
22 | Cc1ccc(CSCC2Nc3ccc(C(=O)N4CCN(c5ccc(F)cc5)CC4)cc3NC2=O)cc1 (configuration not stated) | inactive
23 | Cc1ccc(C(=O)NCC(=O)OCC(=O)NC2CCCCCCC2)cc1 | inactive

Row | SMILES | Potency
24 | COc1ccc(-n2nnnc2SCc2nc(N)nc(N3CCOCC3)n2)cc1 | inactive
25 | COc1cc(NS(=O)(=O)c2ccc(NC(=S)NC(=O)c3ccc(Br)cc3)cc2)ncn1 | inactive
26 | CS(=O)(=O)N1CCN=C1SCc1ccc(F)cc1 | inactive
27 | S=C(Nc1cccc(Br)c1)N1CCn2cccc2C1c1cccnc1 (configuration not stated) | 11.7 µM (active)
28 | CC(=O)c1ccc(S(=O)(=O)NCCC(=O)N2CCN(c3ccccn3)CC2)cc1 | inactive
29 | O=C(OCC(=O)N1CCCC1=O)c1cc(S(=O)(=O)N2CCOCC2)ccc1Cl | inactive
30 | COc1ccc(Cc2cc(-c3ccc(F)cc3)n[nH]c2=O)cc1 | inactive
31 | CCOC(=O)CC1COCCN1C(=O)c1cc(COc2ccc(F)c(F)c2)on1 (configuration not stated) | inactive
32 | Cc1csc(SCC(=O)N(c2ccccc2)C(C)C)n1 | 10.4 µM (active)
33 | CC(C)NS(=O)(=O)c1ccc(OCC(=O)NC2CCCCCC2)cc1 | inactive
34 | CCOc1ccc(NC(=S)N2CCC(NC(=O)c3ccccc3)CC2)cc1 | inactive
35 | COc1ccccc1-n1nnnc1SCC(=O)NC(=O)Cc1ccccc1 | inactive
36 | COc1ccccc1N1CCN(Cc2cc(OC)c3c(c2)OCO3)CC1 | inactive
37 | NS(=O)(=O)c1ccc(CCNC(=O)CCCn2c(SCC(=O)N3CCCC3)nc3ccsc3c2=O)cc1 | inactive
38 | COc1ccccc1CN1CC(C(=O)NCCc2cn[nH]c2)CCC1=O (configuration not stated) | inactive
39 | COc1ccc(NC(=O)CSc2ccc(-c3ccco3)nn2)c(OC)c1 | inactive
40 | O=C(Nc1ccccc1Cl)NC1(C(=O)N2CCOCC2)CCCCC1 | inactive
41 | O=C(CCNC(=O)c1ccc(Br)cc1)NCCCc1ccccc1 | inactive
42 | COc1cc(-c2c(-c3ccc4c(c3)OCO4)noc2C)ccc1F | inactive
43 | CC(=O)Nc1ccc(NC(=O)C(C)OC(=O)C2CC(=O)N(CCc3ccccc3)C2)cc1 (configuration not stated) | inactive
44 | COc1ccc(C(CCNCc2ccccc2F)c2ccc(F)cc2)cc1 (configuration not stated) | 7.38 µM (active)
45 | Cc1ccc(C(=O)NC(=S)Nc2ccc(N3CCOCC3)cc2)cc1 | inactive
46 | c1ccc2sc(N3CCNCC3)nc2c1 | inactive

Row | SMILES | Potency
47 | NC(=O)CCN1CCN(S(=O)(=O)/C=C/c2ccccc2)CC1 | inactive
48 | Cc1ccc(/C([O-])=C(/C(=S)NCc2ccco2)[n+]2ccccc2)cc1[N+](=O)[O-] | 10.4 µM (active)
49 | O=C(Nc1ccccc1C(F)(F)F)N1CCCC1c1cccnc1 (configuration not stated) | inactive
50 | Cc1ccc(NC(=O)C(CC(=O)O)C2CCCO2)c(C)c1 (configuration not stated) | inactive
51 | CCOC(=O)N1CCN(S(=O)(=O)N2CCCC(C(=O)NCCCN3CCC(C)CC3)C2)CC1 (configuration not stated) | inactive
52 | CCOc1ccc(N(CC)S(=O)(=O)c2cccc3nsnc23)cc1 | inactive
53 | Cc1ccccc1-c1cc(C(=O)NCC2CC2)n(CC2CC(c3cccnc3)=NO2)n1 (configuration not stated) | inactive
54 | Cc1ccc(CNC(=O)C(=O)c2cn(CC(=O)N3CCCC3)c3ccccc23)cc1 | inactive
55 | COc1ccc(-c2ccc3nnc(SCC(=O)Nc4ccc(NC(C)=O)cc4)n3n2)cc1 | inactive
56 | COc1ccc(-c2n[nH]c(C)c2-c2ccccc2OC)c(O)c1 | 9.28 µM (active)
57 | Cc1ccc(-c2cc(C(=O)NCc3cn(C)nc3C)c3cc(Br)ccc3n2)cc1 | 2.94 µM (active)
58 | C=CCOc1ccc(/C=C/C(=O)OCC(=O)NC(C)c2ccc(F)cc2)cc1 (configuration not stated) | inactive
59 | Cc1ccc(NC(=O)C2CC(=O)N(c3ccc4c(c3)OCCO4)C2)cc1S(=O)(=O)N1CCCCCC1 (configuration not stated) | 11.7 µM (active)
60 | Cc1cc(CNC(=O)C2CCC(=O)N(CCc3ccc(Cl)cc3)C2)no1 (configuration not stated) | inactive
61 | COc1ccccc1CNC(=O)c1ccc(CS(=O)(=O)c2ccccc2)o1 | inactive
62 | COCCNC(=S)Nc1cc(S(=O)(=O)N2CCOCC2)ccc1N1CCCCC1 | inactive
63 | CN1CCN(/N=C/c2c[nH]c3ccccc23)CC1 | inactive
64 | Cc1ccccc1-n1cc(CNC(=O)C2CCC(=O)N(C3CC3)C2)cn1 (configuration not stated) | inactive
65 | CCCNC(=O)c1cnc(-c2ccccc2)nc1-c1ccccc1 | inactive
66 | CC(=O)Nc1ccc(Nc2cc(C)nc(Nc3ccc(NC(C)=O)cc3)n2)cc1 | 1.65 µM (active)
67 | C=CCn1c(N)cc(=O)nc1SCC(=O)Nc1cccc2ccccc12 | inactive
